Results: the supplement of paper PMC11732987, “Enantioselective OTUD7B fragment discovery through chemoproteomics screening and high-throughput optimisation” (Communications Chemistry, 2025)

Columns and labels:
Assay in all cases: log2 ratio of Biotin-Ahx-Ub-VS probe labelling (fragment/DMSO); higher = less target engagement (more negative = stronger competition), active = hit call of the paper (q ≤ 0.05, log2 ratio ≤ -1)
Details in all cases: compound concentration: 200 uM; treatment time: 3 h
[1] = target: T1, ALG13 (UniProt Q9NP73)
T1 sequence (whole entry): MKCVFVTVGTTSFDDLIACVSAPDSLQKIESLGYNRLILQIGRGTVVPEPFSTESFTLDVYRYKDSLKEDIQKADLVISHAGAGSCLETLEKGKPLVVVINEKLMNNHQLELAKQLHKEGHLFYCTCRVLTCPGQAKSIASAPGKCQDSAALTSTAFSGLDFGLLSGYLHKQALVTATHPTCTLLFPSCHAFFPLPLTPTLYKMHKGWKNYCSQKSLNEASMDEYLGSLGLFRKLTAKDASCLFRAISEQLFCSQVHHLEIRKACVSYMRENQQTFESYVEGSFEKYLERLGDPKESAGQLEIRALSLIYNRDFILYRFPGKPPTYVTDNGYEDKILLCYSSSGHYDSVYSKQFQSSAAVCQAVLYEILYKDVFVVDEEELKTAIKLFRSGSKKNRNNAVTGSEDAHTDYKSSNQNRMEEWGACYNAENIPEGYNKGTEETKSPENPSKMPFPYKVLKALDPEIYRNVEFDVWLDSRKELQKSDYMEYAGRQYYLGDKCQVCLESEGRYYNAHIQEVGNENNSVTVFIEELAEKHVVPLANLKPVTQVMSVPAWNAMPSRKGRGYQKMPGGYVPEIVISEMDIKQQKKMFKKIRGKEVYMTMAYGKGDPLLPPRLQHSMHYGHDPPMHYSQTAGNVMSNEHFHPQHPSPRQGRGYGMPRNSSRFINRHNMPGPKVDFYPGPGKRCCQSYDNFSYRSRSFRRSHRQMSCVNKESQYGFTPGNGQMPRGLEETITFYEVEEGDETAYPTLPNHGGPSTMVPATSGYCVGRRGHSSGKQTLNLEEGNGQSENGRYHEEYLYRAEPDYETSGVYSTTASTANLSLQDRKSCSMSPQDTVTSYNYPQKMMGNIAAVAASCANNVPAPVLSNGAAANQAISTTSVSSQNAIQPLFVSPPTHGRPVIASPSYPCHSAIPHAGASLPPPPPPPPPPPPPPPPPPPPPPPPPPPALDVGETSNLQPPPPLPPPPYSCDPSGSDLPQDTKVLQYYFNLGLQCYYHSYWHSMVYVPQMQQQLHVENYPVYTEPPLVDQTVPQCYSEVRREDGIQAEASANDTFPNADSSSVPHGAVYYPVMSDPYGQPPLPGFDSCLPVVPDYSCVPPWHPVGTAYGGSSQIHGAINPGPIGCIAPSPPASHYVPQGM
In short: (§1)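 Average log2 ratios of fragment over vehicle were obtained by unpaired t-test from global-median-normalised Spectronaut label-free quantities. Proteins with ≥2 unique peptides were included. HEK293T lysate (495 µg per sample) was treated in triplicate with fragment at 200 µM or vehicle for 3 h, then with Biotin-Ahx-Ub-VS at 0.5 µM final for 1 h, and labelled DUBs were NeutrAvidin-enriched and run by diaPASEF LC-MS/MS.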

[2] = target: ATXN3 (UniProt P54252)
ATXN3, sequence (P54252 whole entry): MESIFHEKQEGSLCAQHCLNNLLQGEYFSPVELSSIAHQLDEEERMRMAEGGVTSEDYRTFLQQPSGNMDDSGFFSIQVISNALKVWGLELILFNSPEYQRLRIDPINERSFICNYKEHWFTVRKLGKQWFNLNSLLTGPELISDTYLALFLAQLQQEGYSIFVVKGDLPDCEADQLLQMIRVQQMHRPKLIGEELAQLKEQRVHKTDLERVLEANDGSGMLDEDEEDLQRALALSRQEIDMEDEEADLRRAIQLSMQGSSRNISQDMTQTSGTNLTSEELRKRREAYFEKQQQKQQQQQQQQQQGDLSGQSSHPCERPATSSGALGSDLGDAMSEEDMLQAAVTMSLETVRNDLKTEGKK
In short: as §1

[3] = target: T2, BAP1 (UniProt Q92560)
T2 sequence (whole entry): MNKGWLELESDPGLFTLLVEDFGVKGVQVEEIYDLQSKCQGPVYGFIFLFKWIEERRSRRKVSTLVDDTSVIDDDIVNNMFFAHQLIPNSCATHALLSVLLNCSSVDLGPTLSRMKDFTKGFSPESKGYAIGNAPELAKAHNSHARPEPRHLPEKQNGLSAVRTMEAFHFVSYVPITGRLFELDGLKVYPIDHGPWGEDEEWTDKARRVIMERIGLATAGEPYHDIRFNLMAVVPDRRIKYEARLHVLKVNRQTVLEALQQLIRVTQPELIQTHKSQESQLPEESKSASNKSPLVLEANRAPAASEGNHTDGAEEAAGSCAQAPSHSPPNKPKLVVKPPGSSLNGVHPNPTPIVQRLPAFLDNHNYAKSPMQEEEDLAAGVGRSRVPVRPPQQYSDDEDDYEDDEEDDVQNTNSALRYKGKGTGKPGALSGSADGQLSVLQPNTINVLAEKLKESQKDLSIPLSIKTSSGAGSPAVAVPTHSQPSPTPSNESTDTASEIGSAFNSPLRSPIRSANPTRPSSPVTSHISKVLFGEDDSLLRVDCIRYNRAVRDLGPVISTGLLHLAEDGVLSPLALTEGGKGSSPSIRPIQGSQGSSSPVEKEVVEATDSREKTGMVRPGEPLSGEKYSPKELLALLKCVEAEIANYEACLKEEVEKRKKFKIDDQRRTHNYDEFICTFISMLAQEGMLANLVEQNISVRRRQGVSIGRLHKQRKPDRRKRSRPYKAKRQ
In short: as §1

[4] = target: EIF3F (UniProt O00303)
EIF3F, sequence (O00303 whole entry): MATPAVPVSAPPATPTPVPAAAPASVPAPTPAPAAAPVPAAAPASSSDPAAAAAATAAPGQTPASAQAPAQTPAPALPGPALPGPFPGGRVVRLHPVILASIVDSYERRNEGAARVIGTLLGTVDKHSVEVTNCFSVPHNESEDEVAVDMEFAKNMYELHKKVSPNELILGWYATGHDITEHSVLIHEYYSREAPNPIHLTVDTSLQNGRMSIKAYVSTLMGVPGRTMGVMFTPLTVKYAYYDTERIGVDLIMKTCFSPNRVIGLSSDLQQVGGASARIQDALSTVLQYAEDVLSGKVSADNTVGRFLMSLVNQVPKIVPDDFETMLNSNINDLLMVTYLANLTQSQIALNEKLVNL
In short: as §1

[5] = target: EIF3H (UniProt O15372)
EIF3H, sequence (O15372 whole entry): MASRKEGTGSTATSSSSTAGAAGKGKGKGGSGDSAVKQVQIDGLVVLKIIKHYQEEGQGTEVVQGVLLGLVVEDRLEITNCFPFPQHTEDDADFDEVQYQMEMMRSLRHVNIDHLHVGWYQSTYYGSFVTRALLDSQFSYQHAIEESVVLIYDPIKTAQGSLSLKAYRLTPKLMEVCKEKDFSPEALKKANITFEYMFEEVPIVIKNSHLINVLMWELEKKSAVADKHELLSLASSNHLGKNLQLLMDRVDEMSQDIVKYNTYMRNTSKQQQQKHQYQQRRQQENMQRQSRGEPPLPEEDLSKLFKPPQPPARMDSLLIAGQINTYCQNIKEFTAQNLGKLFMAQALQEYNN
In short: as §1

[6] = target: T3, FAM105A (UniProt Q9NUU6)
T3 sequence (whole entry): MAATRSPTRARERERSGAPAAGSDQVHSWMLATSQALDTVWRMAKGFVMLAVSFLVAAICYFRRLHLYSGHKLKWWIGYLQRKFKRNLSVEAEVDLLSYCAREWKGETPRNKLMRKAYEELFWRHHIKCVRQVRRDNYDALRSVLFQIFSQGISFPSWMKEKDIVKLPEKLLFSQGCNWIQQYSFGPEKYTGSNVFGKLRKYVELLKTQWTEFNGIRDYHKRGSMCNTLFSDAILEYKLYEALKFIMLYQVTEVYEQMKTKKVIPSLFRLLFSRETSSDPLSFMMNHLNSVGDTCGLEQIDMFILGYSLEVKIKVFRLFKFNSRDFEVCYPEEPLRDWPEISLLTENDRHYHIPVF
In short: as §1

[7] = target: OTUB1 (UniProt Q96FW1)
OTUB1, sequence (Q96FW1 whole entry): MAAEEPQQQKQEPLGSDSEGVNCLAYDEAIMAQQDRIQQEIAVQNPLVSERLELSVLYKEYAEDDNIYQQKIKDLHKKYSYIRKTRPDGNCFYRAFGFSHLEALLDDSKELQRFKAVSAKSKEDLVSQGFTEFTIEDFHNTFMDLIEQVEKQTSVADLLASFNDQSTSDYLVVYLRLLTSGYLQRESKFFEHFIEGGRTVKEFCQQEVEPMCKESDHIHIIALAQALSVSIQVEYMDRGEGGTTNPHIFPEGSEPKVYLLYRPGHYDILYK
In short: as §1

[8] = target: T4, OTUD4 (UniProt Q01804)
T4 sequence (whole entry): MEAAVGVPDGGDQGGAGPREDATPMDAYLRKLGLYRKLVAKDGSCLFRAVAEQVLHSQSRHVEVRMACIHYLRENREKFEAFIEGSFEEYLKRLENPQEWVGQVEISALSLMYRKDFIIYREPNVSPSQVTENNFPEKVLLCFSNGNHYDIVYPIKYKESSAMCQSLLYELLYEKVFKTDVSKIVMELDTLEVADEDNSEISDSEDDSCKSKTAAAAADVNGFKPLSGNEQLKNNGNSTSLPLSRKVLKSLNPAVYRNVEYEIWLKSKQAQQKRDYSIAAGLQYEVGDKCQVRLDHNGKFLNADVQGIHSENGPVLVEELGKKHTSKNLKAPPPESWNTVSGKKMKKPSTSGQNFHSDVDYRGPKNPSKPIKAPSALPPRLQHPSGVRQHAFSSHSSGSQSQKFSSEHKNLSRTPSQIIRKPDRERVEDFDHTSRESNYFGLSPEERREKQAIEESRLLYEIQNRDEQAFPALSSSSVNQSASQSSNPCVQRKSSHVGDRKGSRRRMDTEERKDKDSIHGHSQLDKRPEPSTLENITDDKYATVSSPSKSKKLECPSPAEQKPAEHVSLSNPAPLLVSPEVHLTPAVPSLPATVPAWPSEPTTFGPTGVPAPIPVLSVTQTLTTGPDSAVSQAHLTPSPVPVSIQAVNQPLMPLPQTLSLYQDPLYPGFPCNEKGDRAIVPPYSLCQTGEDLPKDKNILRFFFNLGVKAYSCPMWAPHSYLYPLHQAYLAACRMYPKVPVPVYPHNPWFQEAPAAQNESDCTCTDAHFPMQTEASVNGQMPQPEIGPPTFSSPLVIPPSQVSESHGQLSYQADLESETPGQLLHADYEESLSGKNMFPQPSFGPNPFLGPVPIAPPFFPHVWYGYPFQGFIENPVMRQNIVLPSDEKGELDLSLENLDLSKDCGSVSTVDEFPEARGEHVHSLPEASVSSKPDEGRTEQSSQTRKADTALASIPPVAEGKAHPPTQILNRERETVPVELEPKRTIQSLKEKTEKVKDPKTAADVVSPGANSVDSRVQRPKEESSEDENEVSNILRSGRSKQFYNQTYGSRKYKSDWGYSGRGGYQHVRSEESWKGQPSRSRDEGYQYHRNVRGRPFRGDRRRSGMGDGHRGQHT
In short: as §1

[9] = target: T5, OTUD5 (UniProt Q96G74)
T5 sequence (whole entry): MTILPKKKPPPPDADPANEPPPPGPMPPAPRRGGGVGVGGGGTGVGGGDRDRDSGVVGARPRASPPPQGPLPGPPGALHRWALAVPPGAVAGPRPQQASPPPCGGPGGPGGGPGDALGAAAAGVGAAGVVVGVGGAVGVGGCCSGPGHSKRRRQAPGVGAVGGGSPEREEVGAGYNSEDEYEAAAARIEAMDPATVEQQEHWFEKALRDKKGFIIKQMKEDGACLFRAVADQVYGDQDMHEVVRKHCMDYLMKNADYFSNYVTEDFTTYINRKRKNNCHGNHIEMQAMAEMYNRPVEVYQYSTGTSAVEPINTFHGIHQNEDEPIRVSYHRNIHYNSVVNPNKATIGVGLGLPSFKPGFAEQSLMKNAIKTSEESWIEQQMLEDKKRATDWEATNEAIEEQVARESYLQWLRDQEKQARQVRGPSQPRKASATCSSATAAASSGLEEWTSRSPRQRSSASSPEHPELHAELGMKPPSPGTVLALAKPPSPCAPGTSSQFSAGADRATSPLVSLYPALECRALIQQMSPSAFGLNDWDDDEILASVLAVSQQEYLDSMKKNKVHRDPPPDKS
In short: as §1

Measured: log2 ratio of Biotin-Ahx-Ub-VS probe labelling

Cl.O=C(CCl)N1CCC(Cc2nccs2)C1 (centres undefined)
inactive: [1] 0.0161 | [2] -0.494 | [3] -0.428 | [4] -0.176 | [5] 0.0343 | [6] -0.0526 | [7] -0.388 | [8] -0.386 | [9] -0.302
